The values below come from PubChem BioAssay (EPA / NIEHS).

Active and inactive are the calls of the source. How the source made its calls: active means hit-call score of the fitted dose curve at least 0.9, where 1 is the maximum; inactive means score below 0.9.

Read-out in the experiment: Vascular cell adhesion molecule 1 (VCAM1), VCAM1 (gene 7412)
Kind of experiment: BSK_MyoF_VCAM1: BioMAP Diversity Plus: MyoF Assay for Vascular cell adhesion molecule 1 (VCAM1) Biomarker Activity (AID 2284231). The conditions noted are these: primary human lung fibroblasts. How it is done: BSK_MyoF is a cell-based, multiplexed-readout assay that uses lung fibroblasts, […], with measurements taken at 24 hours after chemical dosing in a microplate: 96-well plate.BSK_MyoF_VCAM1 is an assay component measured in the BSK_MyoF assay. It measures VCAM-1 antibody related to regulation of gene expression using ELISA technology.Data from the assay component BSK_MyoF_VCAM1 was analyzed at the endpoint, BSK_MyoF_VCAM1, in the positive analysis fitting direction relative to DMSO as the negative control and baseline of activity. Using a type of binding reporter, gain or loss-of-signal activity can be used to understand protein changes. To generalize the intended target to other relatable targets, this assay endpoint is annotated to the 'cell adhesion molecules' intended target family, where the subfamily is 'Immunoglobulin CAM'.
The levels of cell surface (or secreted, indicated by the prefix "s") biomarker endpoints were measured by ELISA. Overt cytotoxicity to cells in confluent adherent cultures (all systems other than the BT system) was assessed by measuring total protein levels using sulforhodamine B (SRB) staining in parallel cultures at the time of biomarker measurements, indicated as SRB endpoints. For proliferation assays for adherent cell types, individual cell types are cultured at sub-confluence and relative cell numbers quantified by SRB staining at time points optimized for each system (48 h: 3C and CASM3C systems; 72 h: BT and HDF3CGF systems; 96 h: SAg system). SRB was performed by staining cells with 0.1% SRB after fixation with 10% TCA and reading wells at 560 nm.Viability and proliferation of PBMC (T cells) was quantified by Alamar Blue reduction for the SAg and BT systems. For PBMC viability (referred to as PBMC Cytotoxicity within the assay endpoint names), cells were plated (75,000/well in a 96-well plate) and then chemical samples added for 1 h before addition of activators, SEB and TSST-1 (20 ng/mL final concentration each). Cells were incubated for 90 h. Then, Alamar Blue (20 uL/well) (Invitrogen, Cat DAL1100) was added for 6 h, and the plates were read with a fluorescence microplate reader at 546/580 nm (excitation/emission). For PBMC proliferation, cells were plated and activated as above but incubated for only 16 h prior to addition of Alamar Blue. Plates were read after 6 h.
With `C[Si](Cl)(Cl)CCC(F)(F)C(F)(F)C(F)(F)C(F)(F)C(F)(F)C(F)(F)F`, the result was inactive.

One may read the AC50 as the midpoint of the concentration-response curve, whichever way the signal moves. In the case of `O=C1c2c(O)ccc(Nc3ccc(CCO)cc3)c2C(=O)c2c([N+](=O)[O-])ccc(O)c21`, the concentration at half-maximal activity (AC50) is 20 µM (active).

On to `Cc1cnccn1`, for which the outcome was inactive.

Consider `O=C(Cl)C(F)(F)C(F)(F)C(F)(F)C(F)(F)C(F)(F)C(F)(F)F`, for which the result was inactive.

Turning to `FC(F)(F)C(F)(F)C(F)(F)CC1CO1` (stereo not given), the outcome was inactive.

For `NCC(F)(F)C(F)(F)C(F)(F)C(F)(F)C(F)(F)C(F)(F)C(F)(F)C(F)(F)F`, the outcome was inactive.

Turning to `NC(O)(C(F)(F)F)C(F)(F)F`, the outcome was inactive.

As for `NC(=O)C(F)(F)C(F)(F)C(F)(F)C(F)(F)C(N)=O`, the outcome was inactive.

As to `CNS(=O)(=O)C(F)(F)C(F)(F)C(F)(F)C(F)(F)C(F)(F)C(F)(F)C(F)(F)C(F)(F)F`, the outcome was inactive.

Take `C[C@]12CC[C@H]3C(=CCc4cc(O)ccc43)[C@@H]1CCC2=O`: the result was inactive.

As to `O=S(=O)(Cl)C(F)(F)C(F)(F)C(F)(F)C(F)(F)C(F)(F)C(F)(F)C(F)(F)C(F)(F)F`, the result was inactive.

With `O=C(F)C1(F)C(F)(F)C(F)(F)C(F)(F)C(F)(F)C1(F)F`, the result was inactive.

Turning to `CCN(CC)c1ccc2c(c1)Oc1cc(N(CC)CC)ccc1C21OC(=O)c2ccccc21`, the result was inactive.

Consider `Cc1cc(O)c(C(C)(C)C)cc1C(C)(C)C`, for which the AC50 is 3.83 µM (active).

`O=C(O)C(F)(F)OC(F)(F)C(F)(F)OC(F)(F)C(F)(F)OC(F)(F)F`: the outcome was inactive.

As for `O=C1C=CC(=O)N1c1ccc(Cc2ccc(N3C(=O)C=CC3=O)cc2)cc1`, the half-maximal activity concentration (AC50) was 3.05 µM (active).

With `CC(C)(C)c1cc(CCC(=O)NCCCCCCNC(=O)CCc2cc(C(C)(C)C)c(O)c(C(C)(C)C)c2)cc(C(C)(C)C)c1O`, the outcome was inactive.

For `OCC(O)CC(F)(F)C(F)(F)C(F)(F)C(F)(F)F` (stereo not given), the outcome was inactive.

With `O=C(c1ccccc1)c1ccc(O)cc1O`, the outcome was inactive.

Consider `O=C=NCc1cccc(CN=C=O)c1`, for which the result was inactive.

For the molecule `CN(C(=O)C(F)(F)C(F)(F)C(F)(F)F)[Si](C)(C)C`, the result was inactive.

Regarding `OCC(O)CC(F)(F)C(F)(F)C(F)(F)C(F)(F)C(F)(F)C(F)(F)C(F)(F)C(F)(F)F` (stereo not given), the result was inactive.

`CCOC(C=C(C)CCC=C(C)C)OCC`: the concentration at half-maximal activity (AC50) is 27 µM (active).

Take `Nc1cc([N+](=O)[O-])cc(Cl)c1O`: the result was inactive.

As to `OC(O)C(F)(F)C(F)(F)F`, the result was inactive.

Regarding `NCC(F)(F)C(F)(F)C(F)(F)C(F)(F)C(F)(F)C(F)(F)F`, the outcome was inactive.

On to `O=S(=O)(OCC(F)(F)F)C(F)(F)C(F)(F)C(F)(F)C(F)(F)F`, for which the result was inactive.

With `NS(=O)(=O)C(F)(F)C(F)(F)C(F)(F)C(F)(F)C(F)(F)C(F)(F)F`, the result was inactive.

Consider `O=C=Nc1cccc2c(N=C=O)cccc12`, for which the result was inactive.

Turning to `O=C(O)C(F)(F)C(F)(F)C(F)(F)OC(F)(C(F)(F)F)C(F)(F)F`, the outcome was inactive.

Regarding `CCN(CC)c1ccc(C=O)cc1`, the outcome was inactive.

As to `O=S(=O)(O)CCC(F)(F)C(F)(F)C(F)(F)C(F)(F)F`, the outcome was inactive.

For `OCC(F)(F)C(F)(F)C(F)(F)CO`, the outcome was inactive.

As to `CCN(CC)c1ccc(C=O)c(O)c1`, the outcome was inactive.

Regarding `O=C(O)CCC(F)(F)C(F)(F)C(F)(F)C(F)(F)C(F)(F)C(F)(F)C(F)(F)F`, the outcome was inactive.

In the case of `Cc1ccc(O)c(-n2nc3ccccc3n2)c1`, the outcome was inactive.

On to `O=C(O)C(F)(F)C(F)(F)C(F)(F)C(=O)O`, for which the result was inactive.

For the molecule `CC1=CC2C3C=CC(C3)C2C1C` (stereo not given), the outcome was inactive.

As for `O=C(Cl)C(F)(F)C(F)(F)C(F)(F)C(F)(F)C(F)(F)C(F)(F)C(F)(F)F`, the result was inactive.

As to `COC(F)(C(F)F)C(F)(F)F` (stereo not given), the outcome was inactive.
